# Test results reported in PMC12214610.
# What was measured:
# [1] = biological target: Small ribosomal subunit protein uS8 (UniProt P0A7W7)
# [2] = biological target: Actin, cytoplasmic 2 (UniProt P63261)
# [3] = biological target: Heat shock 70 kDa protein 1B (UniProt P0DMV9)
# [4] = biological target: Heat shock cognate 71 kDa protein (UniProt P11142)
# [5] = biological target: Peptidyl-prolyl cis-trans isomerase A (UniProt P62937)
# [6] = biological target: Elongation factor 1-alpha 1 (UniProt P68104)
# [7] = biological target: Large ribosomal subunit protein eL6 (UniProt Q02878)
# [8] = biological target: Large ribosomal subunit protein uL5 (UniProt P62399)
# [9] = biological target: Large ribosomal subunit protein uL22 (UniProt P61175)
# [10] = biological target: Small ribosomal subunit protein uS3 (UniProt P0A7V3)
# [11] = biological target: Adenylyl cyclase-associated protein 1 (UniProt Q01518)
# Sequence of Heat shock cognate 71 kDa protein (P11142 whole entry): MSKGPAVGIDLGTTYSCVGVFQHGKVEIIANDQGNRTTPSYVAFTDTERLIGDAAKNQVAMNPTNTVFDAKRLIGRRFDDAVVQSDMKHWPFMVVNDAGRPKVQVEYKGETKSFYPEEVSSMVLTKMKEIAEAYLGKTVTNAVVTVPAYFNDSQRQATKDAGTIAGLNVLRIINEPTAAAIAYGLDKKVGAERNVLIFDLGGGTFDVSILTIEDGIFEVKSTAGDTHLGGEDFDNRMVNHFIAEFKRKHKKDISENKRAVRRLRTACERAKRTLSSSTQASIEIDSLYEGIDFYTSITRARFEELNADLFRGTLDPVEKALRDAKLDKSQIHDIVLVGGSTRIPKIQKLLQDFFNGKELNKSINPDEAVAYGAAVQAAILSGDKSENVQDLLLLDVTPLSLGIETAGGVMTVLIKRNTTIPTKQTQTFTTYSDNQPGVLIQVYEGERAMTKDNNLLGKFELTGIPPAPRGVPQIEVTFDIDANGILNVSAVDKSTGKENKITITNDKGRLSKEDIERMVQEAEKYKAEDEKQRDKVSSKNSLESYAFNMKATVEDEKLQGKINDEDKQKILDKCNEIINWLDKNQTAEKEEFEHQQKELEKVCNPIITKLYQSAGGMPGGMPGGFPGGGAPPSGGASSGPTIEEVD
# Sequence of Heat shock 70 kDa protein 1B (P0DMV9 whole entry): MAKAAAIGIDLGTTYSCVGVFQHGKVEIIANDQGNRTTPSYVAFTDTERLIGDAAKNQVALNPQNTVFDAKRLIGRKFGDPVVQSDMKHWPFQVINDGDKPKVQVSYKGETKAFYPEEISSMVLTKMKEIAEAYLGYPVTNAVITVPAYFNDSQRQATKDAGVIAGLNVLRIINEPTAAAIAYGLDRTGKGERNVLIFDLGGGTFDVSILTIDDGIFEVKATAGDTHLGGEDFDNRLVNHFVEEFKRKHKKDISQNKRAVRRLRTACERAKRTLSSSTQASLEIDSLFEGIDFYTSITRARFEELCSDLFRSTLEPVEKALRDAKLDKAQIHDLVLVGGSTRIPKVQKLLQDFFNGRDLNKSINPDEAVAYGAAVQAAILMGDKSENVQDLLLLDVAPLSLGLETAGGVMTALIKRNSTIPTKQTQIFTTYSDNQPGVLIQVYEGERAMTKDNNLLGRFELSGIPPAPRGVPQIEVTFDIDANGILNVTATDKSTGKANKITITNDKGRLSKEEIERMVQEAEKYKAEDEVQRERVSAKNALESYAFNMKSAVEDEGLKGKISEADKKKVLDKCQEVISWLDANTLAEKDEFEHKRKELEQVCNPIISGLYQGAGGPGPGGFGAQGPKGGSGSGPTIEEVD
substance,measurement,setting,value
"Small ribosomal subunit protein uS5, P0A7W1",listed as a hit,[1],yes
"Polyubiquitin-B, P0CG47",listed as a hit,[2],yes
same,listed as a hit,[3],yes
same,listed as a hit,[4],yes
same,listed as a hit,[5],yes
"Elongation factor 2, P13639",listed as a hit,[2],yes
same,listed as a hit,[6],yes
"Peptidyl-prolyl cis-trans isomerase A, P62937",listed as a hit,[6],yes
"Large ribosomal subunit protein eL28, P46779",listed as a hit,[7],yes
"Small ribosomal subunit protein uS19, P0A7U3",listed as a hit,[8],yes
"Large ribosomal subunit protein bL32, P0A7N4",listed as a hit,[9],yes
"Small ribosomal subunit protein uS2, P0A7V0",listed as a hit,[10],yes
same,listed as a hit,[1],yes
"Actin, alpha skeletal muscle, P68133",listed as a hit,[11],yes
